Calls of active or inactive are those of the source. Rule for the calls: active = hit-call score of the fitted dose curve at least 0.9, where 1 is the maximum; inactive = score below 0.9.
What was measured:
Details in all cases: mRNA level, 48 h; actives raise or lower the signal
[1] = read-out: CYP3A5 (gene 1577); test: LTEA_HepaRG_CYP3A5: Life Technologies and Expression Analysis (LTEA) Assay for CYP3A5 using HepaRG (AID 2283493)
Summary of the method: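 HepaRG cells, plated 48 h then in serum-free induction medium, dosed in duplicate for 48 h with eight half-log concentrations up to 100 uM in 0.5% DMSO. Gene mRNA by Fluidigm TaqMan qRT-PCR, normalized to ACTB, GAPDH, POLR2A.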

[2] = read-out: Fatty Acid-Binding Protein 1 (FABP1), FABP1 (gene 2168); test: LTEA_HepaRG_FABP1: Life Technologies and Expression Analysis (LTEA) Assay for Fatty Acid-Binding Protein 1 (FABP1) using HepaRG (AID 2283494)
Summary of the method: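 Differentiated human HepaRG cells were exposed in duplicate for 48 h in serum-free induction medium to 8-point half-log concentration series topping at 100 uM in 0.5% DMSO. FABP1 mRNA measured by TaqMan qRT-PCR, normalized to ACTB/GAPDH/POLR2A; bidirectional fit versus DMSO.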

[3] = read-out: Glutathione S-Transferase (GSTA2), GSTA2 (gene 2939); test: LTEA_HepaRG_GSTA2: Life Technologies and Expression Analysis (LTEA) Assay for Glutathione S-Transferase (GSTA2) using HepaRG (AID 2283497)
Summary of the method: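 Human HepaRG cells, plated 48 h, then exposed in serum-free induction medium for 48 h to eight half-log concentrations up to 100 uM in 0.5% DMSO, duplicate. GSTA2 mRNA by qRT-PCR, normalized to ACTB/GAPDH/POLR2A; bidirectional fit versus DMSO.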

[4] = read-out: Glutamate-cysteine ligase catalytic (GCLC), GCLC (gene 2729); test: LTEA_HepaRG_GCLC: Life Technologies and Expression Analysis (LTEA) Assay for Glutamate-cysteine ligase catalytic (GCLC) using HepaRG (AID 2283498)
Summary of the method: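 Differentiated human HepaRG cells, plated 48 h then switched to serum-free induction medium, were exposed in duplicate for 48 h to 8 half-log concentrations topping at 100 uM in 0.5% DMSO. GCLC mRNA was quantified by qRT-PCR against ACTB, GAPDH and POLR2A.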

[5] = read-out: growth arrest and DNA damage 45 (GADD45G), GADD45G (gene 10912); test: LTEA_HepaRG_GADD45G: Life Technologies and Expression Analysis (LTEA) Assay for growth arrest and DNA damage 45 (GADD45G) using HepaRG (AID 2283499)
Summary of the method: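 HepaRG, 48 h exposure, top 100 uM, half-log 8-point series, 0.5% DMSO vehicle, duplicates. Readout: GADD45G transcript by qRT-PCR (Fluidigm array), housekeeping-normalised (ACTB/GAPDH/POLR2A). Bidirectional curve fit vs DMSO baseline.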

[6] = read-out: Glutamate-cysteine ligase regulatory (GCLM), GCLM (gene 2730); test: LTEA_HepaRG_GCLM: Life Technologies and Expression Analysis (LTEA) Assay for Glutamate-cysteine ligase regulatory (GCLM) using HepaRG (AID 2283500)
Summary of the method: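 Differentiated HepaRG cells exposed 48 h in serum-free induction medium to eight half-log concentrations up to 100 uM (0.5% DMSO). GCLM mRNA by TaqMan qRT-PCR, normalized to ACTB, GAPDH and POLR2A; bidirectional fit versus DMSO.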

[7] = read-out: Glutathione S-transferase M3 (GSTM3), GSTM3 (gene 2947); test: LTEA_HepaRG_GSTM3: Life Technologies and Expression Analysis (LTEA) Assay for Glutathione S-transferase M3 (GSTM3) using HepaRG (AID 2283501)
Summary of the method: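 qRT-PCR read-out of GSTM3 transcript, normalized to three housekeeping genes, from human HepaRG cells after 48 h chemical exposure. Eight-point half-log series, top 100 uM, 0.5% DMSO vehicle; gain or loss fitted relative to DMSO baseline.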

[8] = read-out: Heat shock 70 kDa protein 1 (HSPA1A), gene 3303; test: LTEA_HepaRG_HSPA1A: Life Technologies and Expression Analysis (LTEA) Assay for Heat shock 70 kDa protein 1 (HSPA1A) using HepaRG (AID 2283502)
Summary of the method: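 Human HepaRG cells in serum-free induction medium were exposed in duplicate for 48 h to 8 half-log concentrations, highest 100 uM, in 0.5% DMSO. HSPA1A mRNA read by TaqMan qRT-PCR, normalized to ACTB, GAPDH, POLR2A, fitted bidirectionally against DMSO.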

[9] = read-out: Hypoxia-inducible factor 1-alpha (Homo sapiens) (UniProt Q16665); test: LTEA_HepaRG_HIF1A: Life Technologies and Expression Analysis (LTEA) Assay for Hypoxia-inducible factor 1 (HIF1A) Trancription factor using HepaRG (AID 2283503)
Summary of the method: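 Differentiated HepaRG cells in serum-free induction medium exposed 48 h, in duplicate, to 8-point half-log series from 100 uM in 0.5% DMSO. HIF1A mRNA measured by TaqMan qRT-PCR, normalized to ACTB/GAPDH/POLR2A, fitted bidirectionally versus DMSO.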

[10] = read-out: 3-Hydroxy-3-Methylglutaryl-CoA Synthase 2 (HMGCS2), HMGCS2 (gene 3158); test: LTEA_HepaRG_HMGCS2: Life Technologies and Expression Analysis (LTEA) Assay for 3-Hydroxy-3-Methylglutaryl-CoA Synthase 2 (HMGCS2) using HepaRG (AID 2283504)
Summary of the method: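 qRT-PCR read-out of HMGCS2 transcript, normalised to three housekeeping genes, in HepaRG cells after 48 h chemical exposure. Eight-point curves from 100 uM, half-log dilutions, 0.5% DMSO vehicle; gain or loss fitted relative to DMSO baseline.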

[11] = read-out: HGF (gene 3082); test: LTEA_HepaRG_HGF: Life Technologies and Expression Analysis (LTEA) Assay for Hepatocyte Growth Facto (HGF) using HepaRG (AID 2283505)
Summary of the method: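 HepaRG, 48 h dosing, 8-pt half-log series from 100 uM in 0.5% DMSO, duplicates. Readout: TaqMan qRT-PCR of HGF mRNA, housekeeping-normalized; bidirectional curve fit vs DMSO baseline.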

[12] = read-out: Insulin Like Growth Factor 1 (IGF1), IGF1 (gene 3479); test: LTEA_HepaRG_IGF1: Life Technologies and Expression Analysis (LTEA) Assay for Insulin Like Growth Factor 1 (IGF1) using HepaRG (AID 2283506)
Summary of the method: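 Differentiated HepaRG cells in serum-free induction medium, exposed 48 h in duplicate to 8 half-log concentrations up to 100 uM in 0.5% DMSO. IGF1 mRNA by Fluidigm qRT-PCR, normalised to ACTB, GAPDH and POLR2A.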

[13] = read-out: Intercellular Adhesion Molecule 1 (ICAM1), ICAM1 (gene 3383); test: LTEA_HepaRG_ICAM1: Life Technologies and Expression Analysis (LTEA) Assay for Intercellular Adhesion Molecule 1 (ICAM1) using HepaRG (AID 2283507)
Summary of the method: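 HepaRG, 48 h exposure, 8-pt half-log series from 100 uM, 0.5% DMSO vehicle, duplicates. Readout: TaqMan qRT-PCR mRNA, housekeeping-normalized (ACTB/GAPDH/POLR2A). Bidirectional curve fit vs DMSO baseline.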

[14] = read-out: Insulin-like growth factor-binding protein 1 (IGFBP1), IGFBP1 (gene 3484); test: LTEA_HepaRG_IGFBP1: Life Technologies and Expression Analysis (LTEA) Assay for Insulin-like growth factor-binding protein 1 (IGFBP1) using HepaRG (AID 2283508)
Summary of the method: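 qRT-PCR mRNA read-out (TaqMan, Fluidigm array), normalised to three housekeeping genes; HepaRG cells, 48 h exposure, 8-pt half-log series from 100 uM, 0.5% DMSO vehicle; bidirectional curve fit vs DMSO baseline.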

[15] = read-out: Interleukin 6 (IL6), IL6 (gene 3569); test: LTEA_HepaRG_IL6: Life Technologies and Expression Analysis (LTEA) Assay for Interleukin 6 (IL6) using HepaRG (AID 2283509)
Summary of the method: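 Differentiated human HepaRG cells, plated 48 h then switched to serum-free induction medium, were exposed in duplicate for 48 h to eight half-log concentrations up to 100 uM in 0.5% DMSO. IL6 mRNA measured by qRT-PCR, normalized to ACTB/GAPDH/POLR2A.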

[16] = read-out: Interleukin 6 Receptor (IL6R), IL6R (gene 3570); test: LTEA_HepaRG_IL6R: Life Technologies and Expression Analysis (LTEA) Assay for Interleukin 6 Receptor (IL6R) using HepaRG (AID 2283510)
Summary of the method: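 Differentiated HepaRG cells, plated 48 h, then exposed in duplicate for 48 h in serum-free induction medium to 8 half-log concentrations (top 100 uM, 0.5% DMSO). IL6R mRNA measured by TaqMan qRT-PCR, normalized to ACTB/GAPDH/POLR2A; bidirectional fit vs DMSO.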

[17] = read-out: Potassium channel subfamily K member 1 (KCNK1), KCNK1 (gene 3775); test: LTEA_HepaRG_KCNK1: Life Technologies and Expression Analysis (LTEA) Assay for Potassium channel subfamily K member 1 (KCNK1) using HepaRG (AID 2283511)
Summary of the method: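 Differentiated human HepaRG cells in serum-free induction medium were exposed in duplicate for 48 h to 8 half-log concentrations up to 100 uM in 0.5% DMSO. KCNK1 mRNA was measured by TaqMan qRT-PCR, normalized to ACTB, GAPDH and POLR2A, and fitted bidirectionally versus DMSO.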

[18] = read-out: Keratin 19 (KRT19), KRT19 (gene 3880); test: LTEA_HepaRG_KRT19: Life Technologies and Expression Analysis (LTEA) Assay for Keratin 19 (KRT19) using HepaRG (AID 2283512)
Summary of the method: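 HepaRG, 48 h chemical exposure, 8-pt half-log CRC from 100 uM, 0.5% DMSO vehicle, duplicates. Readout: TaqMan qRT-PCR of KRT19 mRNA, housekeeping-normalized (ACTB/GAPDH/POLR2A). Bidirectional fit vs DMSO baseline.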

[19] = read-out: JUN Transcription Factor, JUN (gene 3725); test: LTEA_HepaRG_JUN: Life Technologies and Expression Analysis (LTEA) Assay for JUN Transcription Factor using HepaRG (AID 2283513)
Summary of the method: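 HepaRG cells, 48 h post-plating, exposed 48 h in serum-free induction medium to 8-point half-log series (top 100 uM, 0.5% DMSO), duplicate; mRNA by qRT-PCR (TaqMan, Fluidigm), normalized to ACTB/GAPDH/POLR2A; bidirectional fit vs DMSO.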

Measured: outcome

Sequence of Hypoxia-inducible factor 1-alpha (Homo sapiens) (Q16665 whole entry, looked up): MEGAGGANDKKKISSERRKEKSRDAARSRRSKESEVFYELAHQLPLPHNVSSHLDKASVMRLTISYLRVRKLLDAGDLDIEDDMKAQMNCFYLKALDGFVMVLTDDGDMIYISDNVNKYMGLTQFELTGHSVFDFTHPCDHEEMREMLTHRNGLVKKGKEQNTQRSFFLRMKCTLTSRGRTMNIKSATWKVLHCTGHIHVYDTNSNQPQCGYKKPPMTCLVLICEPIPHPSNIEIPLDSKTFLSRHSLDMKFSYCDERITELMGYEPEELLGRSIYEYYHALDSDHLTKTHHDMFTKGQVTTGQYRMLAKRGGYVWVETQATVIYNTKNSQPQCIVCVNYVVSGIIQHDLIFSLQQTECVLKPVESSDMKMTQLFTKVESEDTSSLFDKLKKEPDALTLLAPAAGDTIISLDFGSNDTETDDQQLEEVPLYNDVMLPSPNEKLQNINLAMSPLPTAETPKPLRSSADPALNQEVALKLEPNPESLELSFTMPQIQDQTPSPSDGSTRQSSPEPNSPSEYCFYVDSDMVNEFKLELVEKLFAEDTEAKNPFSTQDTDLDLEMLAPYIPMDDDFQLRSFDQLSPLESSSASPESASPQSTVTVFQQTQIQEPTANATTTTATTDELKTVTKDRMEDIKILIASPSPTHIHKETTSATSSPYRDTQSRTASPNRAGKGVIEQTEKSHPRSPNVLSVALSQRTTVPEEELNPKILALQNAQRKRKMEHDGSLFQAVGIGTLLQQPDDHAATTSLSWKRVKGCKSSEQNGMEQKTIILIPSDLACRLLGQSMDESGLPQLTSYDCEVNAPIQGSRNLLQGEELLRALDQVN

c1cc[n+]2c(c1)-c1cccc[n+]1CC2
inactive: all assays above

— PubChem BioAssay (EPA / NIEHS)
